USP1 inh: inhibitors of human USP1/UAF1 deubiquitinase | AID 743255 | recombinant USP1/UAF1, Ub-Rhodamine cleavage fluorescence | Potency, µM (titrated, usually from 57.1 µM), for inactives: at the top dose activity change, negative = inhibition, most hits filed as inhibitors | 390,000 tested, 0.23% active; note: potency is the fitted concentration of half-maximal effect; % is set by controls: 0 for no effect and ±100 for the full control effect; nearly all actives have a fitted effect of over 60% in size
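In this screen, compounds sit with the deubiquitinase complex (1nM) for 15 min at room temperature before Ub-Rho is added at 150nM final. Fluorescence rise is then followed for 6 reads every 60 seconds.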
USP2a block: inhibitors of human ubiquitin-specific protease USP2a; O75604; USP2 core, Ub-CHOP2 coupled fluorogenic reporter, 485/531; Potency, µM (doses to about 38.3 µM), without a hit: top-dose activity change, negative = inhibition, actives largely listed as inhibitors; 330,000 tested, 0.01% active; AID 463254;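 note: potency is the fitted concentration of half-maximal effect; plate controls were DMSO wells for no effect and full inhibition by NEM control for full effect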
Target sequence (O75604 whole entry, looked up): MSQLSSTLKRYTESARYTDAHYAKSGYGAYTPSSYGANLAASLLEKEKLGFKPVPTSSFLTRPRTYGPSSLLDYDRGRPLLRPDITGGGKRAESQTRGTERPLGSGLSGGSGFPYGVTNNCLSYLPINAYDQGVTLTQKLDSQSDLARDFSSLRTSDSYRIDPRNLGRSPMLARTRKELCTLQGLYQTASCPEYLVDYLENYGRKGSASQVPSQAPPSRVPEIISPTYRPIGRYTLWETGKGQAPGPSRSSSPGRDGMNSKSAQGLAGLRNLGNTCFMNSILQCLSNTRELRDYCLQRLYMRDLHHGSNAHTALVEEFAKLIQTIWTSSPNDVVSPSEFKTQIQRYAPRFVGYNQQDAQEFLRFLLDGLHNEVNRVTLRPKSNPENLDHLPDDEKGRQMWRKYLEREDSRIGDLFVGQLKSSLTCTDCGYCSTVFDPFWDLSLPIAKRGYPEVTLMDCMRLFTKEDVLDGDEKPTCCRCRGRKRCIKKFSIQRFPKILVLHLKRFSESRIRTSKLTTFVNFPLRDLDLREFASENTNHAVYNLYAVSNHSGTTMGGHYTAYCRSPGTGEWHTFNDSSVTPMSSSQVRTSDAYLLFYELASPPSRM
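USP2 core (10nM final) preincubated 30min RT with compound in 20mM Tris-HCl pH 8.0, 2mM CaCl2, 2mM beta-mercaptoethanol, 0.05% CHAPS; 25nM Ub-CHOP2 plus 25nM reporter substrate added, fluorescence (Ex485/Em531) read after 60min.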
S2 tox: reduces viability in counter-screen for ATXN expression inhibitors; Potency, µM (doses to about 56.7 µM), actives largely listed as cytotoxic; 400,000 tested, 0.49% active; AID 651635; S2 cells (HEK-293 line with an ATXN2-luciferase reporter) viability, CellTiter-Fluor protease fluorescence, 24 h; note: potency is the fitted concentration of half-maximal effect; nearly all actives have a fitted effect of over 40% in size
IL-1B inflam inh: blocks inflammasome-driven IL-1 beta release; THP-1 LPS/ATP IL-1B secretion, AlphaLISA, 16 h; stronger effect = lower value; activity change, % at 57.5 µM; 360,000 tested, 4.7% active; AID 743279; in the data active = activity change below about -50%; inconclusive = mostly about -30% to -49%; note: % is set by controls: 0 for no effect and ±100 for the full control effect
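Secreted IL-1B measured by AlphaLISA bead assay after 16 h compound exposure of THP-1 cells; compounds (final up to 57.5 uM) added 1 h before LPS (250 ng/mL) and ATP (1.25 mM) stimulation; lower signal means less secretion.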
ATXN2 expr inh: inhibitors of ATXN2 expression; Potency, µM (top dose mostly 57 µM), without a hit: top-dose activity change, negative = inhibition, most hits filed as inhibitors; 360,000 tested, 0.72% active; HEK-293 ATXN2-luciferase reporter, luminescence, 24 h; note: potency is the fitted concentration of half-maximal effect; % is set by controls: 0 for no effect and ±100 for the full control effect; nearly all actives have a fitted effect of over 55% in size
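ATXN2-luciferase reporter cells (luciferase flanked by upstream and downstream ATXN2 gene portions) were treated 24 h at 37 °C with compounds at up to 57 uM. SteadyGlo luminescence gave expression; GF-AFC fluorescence gave viability.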
Active calls of the source: *; i = inactive; ? = inconclusive; · = no result shown. Only some compounds are listed: those with a hit (about 4.8% of all), similar ones and a draw of the others. Unless noted, calls come from the whole dose curve; as a rule, active = well fitted curve in the direction sought with a large enough effect; inconclusive = small, poorly fitted or top-dose-only effect, or another doubt; inactive = no such curve, though single readings can be large; an effect the other way counts as inactive or inconclusive.

SMILES | USP1 inh | USP2a block | S2 tox | IL-1B inflam inh | ATXN2 expr inh
O=C(NC1CCC1)C1CCC(=O)N(Cc2ccc(Cl)cc2)C1 (stereo not given) | -24% | · | ? | 11 | ·
Cc1ccccc1NC(=O)c1cnn(-c2ccccc2)c1C | -19% | 0% | i | ? | 21%
Cc1ccccc1CN1[C@@H]2c3ccccc3C[C@@H]2OCCS1(=O)=O | -35% | -1% | i | 9 | 11%
C/C(=N\N(Cc1ccccc1)c1ccccc1)c1cccnc1 | -23% | 0% | ? | -51* | 21%
CCS(=O)(=O)c1ncc(Cl)c(C(=O)N(Cc2ccccc2)Cc2ccco2)n1 | -23% | · | · | · | ·
COc1ccc(CCC2(C)OCC(CCCCO)O2)cc1 (stereo not given) | -4% | · | i | 0 | 5%
O.O=C([O-])CC([S-])C(=O)[O-].[Au+].[Na+].[Na+] (stereo not given) | · | · | i | · | ·
Fc1cccc(NCCc2c[nH]c3ccccc23)n1 | -28% | 2% | ? | -11 | ·
CC(C)(C)NS(=O)(=O)c1ccc2nc(NC(=O)c3cccnc3)sc2c1 | -11% | · | i | · | 11%
O=C1CN(C(=O)COc2ccc(Cl)cc2Cl)C(c2ccccc2)c2cc(F)ccc2N1 (stereo not given) | -19% | · | ? | · | ?
Clc1ccc(N=c2ssnc2Cl)cc1 | -23% | 1% | ? | -85* | -30%
O=c1[nH]c2cc3c(cc2cc1CN(Cc1ccccc1)Cc1nnnn1Cc1ccco1)OCCO3 | -8% | -9% | i | -59* | -11%
C=C[C@@]1(C)CC(=O)[C@]2(O)[C@@]3(C)[C@@H](O)CCC(C)(C)[C@@H]3[C@H](OC(C)=O)[C@H](O)[C@@]2(C)O1 | -18% | · | i | -21 | 13%
CON=C(C(=O)N[C@@H]1C(=O)N2C(C(=O)O)=C(Cn3ccc(=N)n3CCO)CS[C@H]12)c1csc(N)n1 | · | · | · | · | 2%
CCOC(=O)c1ccccc1NC(=O)c1sc2nc3n(c(=O)c2c1C)CCCC3 | 2% | · | · | · | ·
COc1ccc(CC(N)c2csc(NC(=O)c3cccs3)n2)cc1 (stereo not given) | · | · | i | -19 | -30%
CCOC(=O)c1c2c(n(C)c1C)C(=O)C(=O)c1ccc(Br)cc1-2 | ? | · | ? | 37 | ?
O=C(N/N=C/c1cc(Cl)ccc1O)C(=O)Nc1ccccc1OC(F)(F)C(F)F | -13% | 1% | i | 39 | 13µM*
COc1cccc(/C=C/C(=O)Oc2ccc(C(=O)c3ccc(F)cc3)cc2)c1 | 0% | 6% | i | 8 | 7%
O=C(c1ccccc1C(F)(F)F)N1CCOc2c(cc(-c3nc4ccccc4s3)cc2OC2CCOC2)C1 (stereo not given) | · | · | i | · | ·
O=C(CCCC1=NS(=O)(=O)c2ccccc2N1)Nc1ccccc1 | -14% | 1% | i | -3 | ·
C[C@@]1(c2cc(-c3cncnc3)c(F)cc2F)CCSC(N)=N1 | · | · | · | · | 14%
CCOc1ccc2nc(C)cc(Nc3cccc([N+](=O)[O-])c3)c2c1 | ? | -1% | · | -118* | 28µM*
Cc1cc(C)c(-n2c(SCCS(=O)(=O)c3ccc(F)cc3)n[nH]c2=O)c(C)c1 | -20% | 1% | ? | -97* | 6%
COc1cc([N+](=O)[O-])ccc1NC(=O)NCC1CCN(Cc2ccc(Cl)cc2)CC1 | -24% | -4% | i | -79* | -19%
SMILES | USP1 inh | USP2a block | S2 tox | IL-1B inflam inh | ATXN2 expr inh
COc1ccc2ncccc2c1Cc1c(OC)ccc2ncccc12 | -6% | · | i | -75* | ?
Cc1ccc(N2C(N)=C(C#N)C(c3ccsc3)C3=C2CC(C)(C)CC3=O)cc1 (stereo not given) | ? | 1% | i | -55* | -3%
O=C(Nc1cccc(NC(=O)c2ccco2)c1)c1cccc(Br)c1 | -16% | -2% | i | -61* | -11%
c1ccc2sc(Sc3ncnc4sccc34)nc2c1 | -19% | 0% | i | -79* | 7%
Cc1ccc(N2C(=O)[C@@H]3CSC(c4ccc(Cl)cc4)N3C2=O)cc1 (stereo not given in full) | -14% | · | i | · | 5%
COC(=O)c1cc(C)nc(Nc2nc(C(N)Cc3ccc(Cl)cc3)cs2)n1 (stereo not given) | · | · | i | -68* | -13%
Cc1ccc(C(=O)N2N=C(c3ccc(Br)cc3)CC2c2ccccc2O)cc1 (stereo not given) | -18% | 0% | · | -94* | ?
CCN1C(=O)[C@H]2[C@@H](c3ccc(-c4ccccc4)c(OC)c3)N[C@@](Cc3ccccc3)(C(=O)OC)[C@H]2C1=O | ? | 0% | i | 16 | 5%
Cc1cccc(CSc2ncc(Cl)c(C(=O)Nc3nnc(C)s3)n2)c1 | -6% | · | i | · | 11%
COc1ccc(C(=O)CSc2nn3c(=O)c(C(C)(C)C)nnc3s2)cc1 | -27% | -1% | i | -58* | -24%
Cc1ccc2oc(=O)c3cnn(CC(=O)Nc4ccc(Br)cc4C)c3c2c1 | -11% | · | · | · | ·
CCCCCCCCCCCCCCCCCCNc1ccn(C2OC(COP(=O)(O)OCC3OC(n4cc(F)c(=O)[nH]c4=O)CC3O)C(O)C2O)c(=O)n1 (stereo not given) | ? | · | ? | -68* | ?
O=C1Nc2ccccc2C1(c1ccc(O)cc1)c1ccc(O)cc1 | · | · | i | · | 18%
OCC1(Cc2ccccc2)CCCN(Cc2cn[nH]c2-c2ccccc2)C1 (stereo not given) | -4% | 0% | i | 4 | -22%
O=C(NCC(c1ccco1)N1CCCCC1)c1ccc(COc2ccccc2)cc1 (stereo not given) | -4% | 0% | i | -72* | -3%
COCCCNCCOc1ccc(C(C)(C)c2ccccc2)cc1 | -3% | 2% | i | -68* | -28%
O=C(Nc1cc(Sc2ccccn2)cc([N+](=O)[O-])c1)c1cccc(Cl)c1 | -6% | 1% | ? | ? | ?
COc1ccc2[nH]c3c(c2c1)CCN1C(=O)C(CC(=O)NCCC2=CCCCC2)C[C@H](C(=O)N2CCCCC2)[C@@]31C (stereo not given in full) | -7% | 0% | i | -52* | -1%
O=C(c1ccc(OC2CCN(C/C=C/c3ccc(F)cc3)CC2)cc1)N1CCCC1 | -13% | -1% | i | -71* | -27%
COC(=O)[C@@]12C[C@@H](CC(=O)NCc3cccc(C(F)(F)F)c3)C(=O)N(Cc3ccc4c(c3)OCO4)C1=CCC(C)(C)C2 | · | · | · | -71* | ·
CN(C)c1nc(=NCc2ccco2)ss1 | -26% | -5% | 0.1µM* | -89* | ·
NS(=O)(=O)c1ccc(N/N=C/c2cn(-c3ccccc3)nc2-c2cccs2)c([N+](=O)[O-])c1 | -4% | -1% | ? | 11 | ?

From PubChem BioAssay
